From the antibiotic and cytotoxicity screens of Wong et al. (2023)
Out of some 39,000 compounds screened, about 3,300 (8.5%) were called active. Many of the other results were omitted from the sample, so actives are more common in it than they were.

Test system: HepG2
Experiment: cytotoxicity call (relative viability < 0.9)
Settings: 10 µM

Structure (SMILES) | cytotoxicity call
COc1ccc(S(=O)(=O)N[C@H]2CC[C@H](CC(=O)N3CCN(c4ccccc4)CC3)O[C@@H]2CO)cc1 | inactive
Cc1noc(C)c1NC(=O)Nc1ccc2c(c1)C(=O)N([C@H](C)CO)C[C@@H](C)[C@@H](CN(C)Cc1ccc3c(c1)OCO3)OCCCC[C@H](C)O2 | inactive
COc1ccc(S(=O)(=O)Nc2ccc3c(c2)C(=O)N([C@H](C)CO)C[C@@H](C)[C@@H](CN(C)C(=O)NC(C)C)O3)cc1 | inactive
O=C1O[C@H](c2ccccc2)[C@H](c2ccccc2)N2[C@H]1[C@@H](C(=O)O)[C@]1(C(=O)Nc3ccc(Cl)cc31)[C@H]2c1ccc(F)cc1 | inactive
COC1C=COC2(C)Oc3c(C)c(O)c4c(O)c(c(C=NN5CCN(C)CC5)c(O)c4c3C2=O)NC(=O)C(C)=CC=CC(C)C(O)C(C)C(O)C(C)C(OC(C)=O)C1C (configuration not stated) | inactive
C[C@@H]1CCCCO[C@@H](CN(C)CC2CCCCC2)[C@H](C)CN([C@@H](C)CO)C(=O)c2cc(NC(=O)c3ccccc3)ccc2O1 | inactive
CCSc1nc(-c2ccc(C)cc2)cc(C(F)(F)F)c1C#N | inactive
COC(=O)C1C2CC3c4[nH]c5cc(OC)ccc5c4CCN3CC2CC(OC(=O)c2cc(OC)c(OC)c(OC)c2)C1OC (configuration not stated) | active
COc1ccc(S(=O)(=O)N[C@H]2C=C[C@H](CC(=O)NCCc3ccncc3)O[C@@H]2CO)cc1 | inactive
CCOC(=O)c1nonc1N | inactive
O=C(C[C@H]1C=C[C@@H](NC(=O)CN2CCOCC2)[C@H](CO)O1)NCCc1ccncc1 | inactive
CC(C)(O)[C@@H]1CC[C@]2(CO)[C@@H](O)CC[C@](C)(O)[C@H]2[C@@H]1O[C@@H]1O[C@H](CO)[C@@H](O)[C@H](O)[C@H]1O | inactive
COc1cccc(-c2cn(CC[C@@H]3CC[C@H](NC(=O)CN(C)C)[C@H](CO)O3)nn2)c1 | inactive
C[C@@H]1CCCCO[C@@H](CN(C)Cc2ccccc2)[C@@H](C)CN([C@@H](C)CO)C(=O)c2cc(NC(=O)NC3CCCCC3)ccc2O1 | active
C[C@@H]1CN([C@@H](C)CO)C(=O)c2cccc(NC(=O)Nc3ccc4c(c3)OCO4)c2O[C@H]1CN(C)S(=O)(=O)c1cn(C)cn1 | inactive
O=C(C[C@H]1CC[C@H](NC(=O)c2cccnc2)[C@H](CO)O1)NCCN1CCCCC1 | inactive
O=C(c1ccncc1)N1C[C@H]2[C@@H](c3ccccc31)[C@H](CO)N2C(=O)CN1CCOCC1 | inactive
CC(=O)Nc1nc(C(=O)O)cs1 | inactive
C[C@H](CO)N1C[C@H](C)[C@@H](CN(C)Cc2ccc(C(=O)O)cc2)Oc2ccc(NC(=O)Nc3ccc(C(F)(F)F)cc3)cc2CC1=O | inactive
O=C(/C=C/c1ccccc1)c1ccc(O[C@@H]2O[C@H](CO)[C@@H](O)[C@H](O)[C@H]2O)cc1O | inactive
C[C@H]1CCCCO[C@@H](CN(C)C(=O)NC2CCCCC2)[C@@H](C)CN([C@@H](C)CO)C(=O)c2cc(NS(=O)(=O)c3ccc(Cl)cc3)ccc2O1 | inactive
C[C@@H]1CN([C@@H](C)CO)C(=O)c2cc(NC(=O)c3ccccc3)ccc2O[C@@H](C)CCCCO[C@H]1CN(C)CC1CCCCC1 | active
Cc1noc(C)c1S(=O)(=O)Nc1ccc2c(c1)C(=O)N([C@H](C)CO)C[C@@H](C)[C@@H](CN(C)Cc1ccc(C(F)(F)F)cc1)OCCCC[C@@H](C)O2 | inactive
C[C@H]1CCCCO[C@H](CN(C)Cc2ccncc2)[C@@H](C)CN([C@@H](C)CO)C(=O)c2cc(NC(=O)Nc3cccc4ccccc34)ccc2O1 | inactive
O=C(CN1CCOCC1)NCC[C@@H]1CC[C@H](NC(=O)Nc2ccccc2)[C@@H](CO)O1 | inactive

Structure (SMILES) | cytotoxicity call
Cc1c(NC(C)C)c(=O)n(-c2ccccc2)n1C.Cl | inactive
COc1ccc(S(=O)(=O)N(C)C[C@@H]2OCCCC[C@@H](C)Oc3ccc(NC(=O)Nc4c(C)noc4C)cc3C(=O)N([C@@H](C)CO)C[C@H]2C)cc1 | inactive
C[C@@H]1CN([C@H](C)CO)C(=O)c2cc(C#Cc3ccccc3F)cnc2O[C@H]1CN(C)C(=O)Cc1ccncc1 | inactive
N[C@@H]1CC[C@@H](c2ccc(Cl)c(Cl)c2)c2ccccc21 | active
C[C@H]1CN([C@@H](C)CO)C(=O)c2cc(C#Cc3ccncc3)cnc2O[C@@H]1CN(C)S(=O)(=O)c1ccccc1F | active
C[N+](C)(C)CCCCNC(=O)[C@H]1C[C@H]2C(=O)N[C@@H](CCCC[N+](C)(C)C)C(=O)N2[C@H]1c1cccc(OCCO)c1 | inactive
C[C@H](CO)N1C[C@H](C)[C@@H](CN(C)Cc2ccncc2)Oc2ccc(NC(=O)Nc3cccc4ccccc34)cc2CC1=O | active
O=C(C[C@@H]1C[C@@H]2c3cc(NS(=O)(=O)c4ccc(F)cc4)ccc3O[C@@H]2[C@H](CO)O1)NCc1ccccc1 | inactive
Cc1noc(C)c1NC(=O)N(C)C[C@H]1OCCCC[C@@H](C)Oc2ccc(NC(=O)Nc3ccccc3)cc2C(=O)N([C@@H](C)CO)C[C@H]1C | inactive
C[C@H](CO)N1C[C@H](C)[C@H](CN(C)C(=O)Nc2ccc(C(F)(F)F)cc2)Oc2c(NC(=O)c3ccc(-c4nccs4)cc3)cccc2C1=O | inactive
C[C@H]1CCCCO[C@H](CN(C)Cc2ccc(C(F)(F)F)cc2)[C@@H](C)CN([C@@H](C)CO)C(=O)c2cc(NC(=O)NC3CCCCC3)ccc2O1 | active
O=C(c1ccccc1Cl)n1c2ccccc2c2ccccc21 | active
C[C@@H]1CN([C@@H](C)CO)C(=O)Cc2cc(NC(=O)Nc3ccc(C(F)(F)F)cc3)ccc2O[C@@H]1CN(C)C(=O)Nc1cccc2ccccc12 | inactive
COCC(=O)N1C[C@H](C)[C@@H](OC)CN(C)C(=O)c2cc(NC(=O)c3ccc(OC)cc3)ccc2OC[C@H]1C | inactive
COc1ccc(S(=O)(=O)N(C)C[C@H]2Oc3ccc(NS(=O)(=O)c4c(C)noc4C)cc3C(=O)N([C@H](C)CO)C[C@H]2C)cc1 | inactive
Cc1cccc(C)c1Nc1nc2c(C)cc(C)c(C)c2s1 | inactive
C[C@@H]1CN([C@@H](C)CO)C(=O)Cc2cc(NC(=O)Cc3cn(C)c4ccccc34)ccc2O[C@H]1CN(C)Cc1ccc(C(F)(F)F)cc1 | active
Cc1ccc(S(=O)(=O)Nc2ccc3c(c2)CC(=O)N([C@H](C)CO)C[C@H](C)[C@@H](CN(C)S(C)(=O)=O)O3)cc1 | inactive
COc1ccc(NC(=O)Nc2ccc3c(c2)CC(=O)N([C@@H](C)CO)C[C@H](C)[C@@H](CN(C)Cc2ccc(Oc4ccccc4)cc2)O3)cc1 | inactive
O=C(C[C@@H]1CC[C@H](NC(=O)CN2CCOCC2)[C@H](CO)O1)NCCc1ccncc1 | inactive
COc1cccc(S(=O)(=O)N(C)C[C@@H]2Oc3ncc(C#CCC(C)C)cc3C(=O)N([C@@H](C)CO)C[C@@H]2C)c1 | inactive
C[C@H]1CN([C@@H](C)CO)C(=O)Cc2cc(NC(=O)Nc3ccc4c(c3)OCO4)ccc2O[C@@H]1CN(C)Cc1ccc(C(F)(F)F)cc1 | inactive
C[C@@H]1CCCCO[C@@H](CN(C)S(=O)(=O)c2ccc(F)cc2)[C@H](C)CN([C@H](C)CO)C(=O)c2cc(NC(=O)NC3CCCCC3)ccc2O1 | active
C[C@H](CO)N1C[C@H](C)[C@H](CN(C)C(=O)CCCN(C)C)OCCCC[C@H](C)Oc2ccc(NC(=O)Nc3ccc(F)cc3)cc2C1=O | inactive
C[C@H](CO)N1C[C@H](C)[C@H](CN(C)C(=O)c2ccccn2)Oc2cc(C#Cc3ccc(F)cc3)ccc2S1(=O)=O | inactive

Structure (SMILES) | cytotoxicity call
Cc1ccc(S(=O)(=O)Nc2ccc3c(c2)C(=O)N([C@@H](C)CO)C[C@H](C)[C@H](CN(C)CC2CCCCC2)OCCCC[C@H](C)O3)cc1 | inactive
C[C@@H]1CN([C@@H](C)CO)C(=O)c2cccc(NC(=O)Nc3ccccc3)c2O[C@H]1CN(C)Cc1ccc(C(F)(F)F)cc1 | inactive
C[C@@H]1CCCCO[C@H](CN(C)S(=O)(=O)c2ccc(Cl)cc2)[C@@H](C)CN([C@H](C)CO)C(=O)c2cc(NC(=O)Cc3ccccc3)ccc2O1 | active
O=C(O)Cn1nnnc1-c1ccc(F)cc1 | inactive
COc1ccc(S(=O)(=O)Nc2ccc3c(c2)C(=O)N([C@@H](C)CO)C[C@H](C)[C@H](CN(C)C(=O)NC(C)C)O3)cc1 | inactive
Nc1nc(Cl)nc2c1ncn2[C@H]1C[C@@H](O)[C@@H](CO)O1 | inactive
O=C(Nc1ccn([C@H]2O[C@H](CO)[C@@H](O)[C@@H]2O)c(=O)n1)c1ccccc1 | inactive
CCc1nc2ccccc2c(N)c1C | inactive
COc1ccccc1C(=O)Nc1ccc2c(c1)C(=O)N(C)[C@H]1CC[C@@H](CC(=O)NCc3ccc(Cl)c(Cl)c3)O[C@@H]1CO2 | active
CCCNC(=O)N1C[C@]2(CCN(CC2)S(=O)(=O)c2ccc(cc2)OC)c2c(n(c3cc(ccc23)OC)C)[C@@H]1CO | active
OC[C@@H](O)CN1CCN(c2ccccc2)CC1 | inactive
C[C@H]1CCCCO[C@@H](CN(C)Cc2ccc(C(F)(F)F)cc2)[C@@H](C)CN([C@@H](C)CO)C(=O)c2cc(NC(=O)CCCN(C)C)ccc2O1 | inactive
Cc1ccc(S(=O)(=O)N(C)C[C@H]2Oc3c(NS(=O)(=O)c4cn(C)cn4)cccc3C(=O)N([C@H](C)CO)C[C@H]2C)cc1 | inactive
O=C(N/N=C/[C@H](O)[C@@H](O)[C@@H](O)[C@H](O)CO)c1ccccn1 | inactive
COc1cccc2c1C(=O)c1c(O)c3c(c(O)c1C2=O)CC(O)(C(=O)CO)CC3OC1CC(N)C(O)C(C)O1.Cl (configuration not stated) | active
O=C(C[C@@H]1CC[C@@H]2[C@H](COC[C@H](O)CN2Cc2cc(F)ccc2F)O1)N[C@@H]1CCN(Cc2ccccc2)C1 | inactive
Nc1ncnc2c1ncn2[C@@H]1O[C@H](CO)[C@@H](O)[C@H]1O | inactive
COc1ccc(COC[C@]23N=C4Sc5ccc([N+](=O)[O-])cc5C(=O)N4[C@H](c4ccccc4O2)[C@H]3CO[Si](C)(C)C(C)(C)C)cc1 | inactive
O=C1OC(CN2CCOCC2)CN1N=Cc1ccc([N+](=O)[O-])o1 (configuration not stated) | active
NC(=O)c1nnn(Cc2ccccc2)c1N | inactive
C[C@@H]1CN([C@H](C)CO)C(=O)Cc2cc(NS(=O)(=O)c3cccs3)ccc2O[C@@H]1CN(C)S(=O)(=O)c1ccc(F)cc1 | inactive
COc1ccc(NC(=O)Nc2ccc3c(c2)C(=O)N([C@@H](C)CO)C[C@H](C)[C@H](CN(C)C(=O)NC2CCCCC2)OCCCC[C@H](C)O3)cc1 | inactive
NCc1ccno1 | inactive
Cc1noc(C)c1NC(=O)N(C)C[C@H]1Oc2ccc(NC(=O)c3ccncc3)cc2C(=O)N([C@@H](C)CO)C[C@@H]1C | inactive
